Assay [1] in a line: qHTS assay to test for compound auto fluorescence at 535 nm (green) in HEK293 cells (AID 720680).
A short description of assay [2]: qHTS assay to test for compound auto fluorescence at 460 nm (blue) in HEK293 cell free culture (AID 720681). Note: potency is the fitted concentration of half-maximal effect. An outline of the steps:
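Compounds were added to cell-free DMEM with 10% FBS and fluorescence read directly. The blue channel used 405 nm excitation and 460 nm emission, with triamterene as the reference fluorophore.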

A short description of assay [3]: qHTS assay to test for compound auto fluorescence at 535 nm (green) in HEK293 cell free culture (AID 720682). An outline of the steps: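 Each library compound, or DMSO control, is added by pintool to medium alone, comprising DMEM and 10% FBS. Emission at 535 nm following 485 nm excitation is quantified against fluorescein.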
(Quantitative high-throughput screening tests each substance at several concentrations.)

Assay [4] in a line: qHTS assay to test for compound auto fluorescence at 590 nm (red) in HEK293 cell free culture (AID 720683). An outline of the steps:
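Cell-free wells of DMEM with 10% FBS received compound, and intrinsic fluorescence was read at excitation/emission 540/590 nm. Values expressed as equivalence to Rose Bengal sodium.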

The nature of assay [5]: qHTS assay to test for compound auto fluorescence at 590 nm (red) in HepG2 cell free culture (AID 720684). The method in brief:
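Auto fluorescence equivalency versus Rose Bengal sodium, red channel Ex/Em 540/590 nm; compounds in cell-free MEM/10% FBS; DMSO vehicle control.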

Assay [6] can be described thus: qHTS assay to test for compound auto fluorescence at 460 nm (blue) in HepG2 cell free culture (AID 720685). Note: potency is the fitted concentration of half-maximal effect. An outline of the steps: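 Cell-free plates of MEM plus 10% FBS received 23 nL compound or DMSO vehicle; blue-channel (405/460 nm) intensity scored against triamterene as reference fluorophore.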
Assay [7] is described as follows: qHTS assay to test for compound auto fluorescence at 535 nm (green) in HepG2 cell free culture (AID 720686).
The nature of assay [8]: qHTS assay to test for compound auto fluorescence at 460 nm (blue) in HepG2 cells (AID 720687). Note: potency is the fitted concentration of half-maximal effect. An outline of the steps: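 HepG2 cells in MEM with 10% FBS, attached overnight at 37 C, were exposed to compound or DMSO for 1 hr at 37 C, 5% CO2. Blue fluorescence was read at 405/460 nm, with triamterene as reference fluorophore.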
The target of assay [9] is Glucocorticoid receptor (Homo sapiens) (UniProt P04150). Kind of assay: qHTS assay to identify small molecule agonists of the glucocorticoid receptor (GR) signaling pathway (AID 720691; active = well fitted activation curve with a large enough effect in the signal ratio in the repeat runs, not every such curve was filed as active; inconclusive = weak or mixed curves, or effect the other way; inactive = no such curve, though single readings can be large or run the other way; the % refers to the signal ratio; note: potency is the fitted concentration of half-maximal effect). The method in brief: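 Compounds in DMSO, alongside positive controls, were added to GR-bla HeLa reporter cells and incubated 18 h at 37 C; GRE-driven beta-lactamase was detected by fluorescence after 2 h with FRET substrate at room temperature.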
Sequence of Glucocorticoid receptor (Homo sapiens) (P04150 whole entry, looked up): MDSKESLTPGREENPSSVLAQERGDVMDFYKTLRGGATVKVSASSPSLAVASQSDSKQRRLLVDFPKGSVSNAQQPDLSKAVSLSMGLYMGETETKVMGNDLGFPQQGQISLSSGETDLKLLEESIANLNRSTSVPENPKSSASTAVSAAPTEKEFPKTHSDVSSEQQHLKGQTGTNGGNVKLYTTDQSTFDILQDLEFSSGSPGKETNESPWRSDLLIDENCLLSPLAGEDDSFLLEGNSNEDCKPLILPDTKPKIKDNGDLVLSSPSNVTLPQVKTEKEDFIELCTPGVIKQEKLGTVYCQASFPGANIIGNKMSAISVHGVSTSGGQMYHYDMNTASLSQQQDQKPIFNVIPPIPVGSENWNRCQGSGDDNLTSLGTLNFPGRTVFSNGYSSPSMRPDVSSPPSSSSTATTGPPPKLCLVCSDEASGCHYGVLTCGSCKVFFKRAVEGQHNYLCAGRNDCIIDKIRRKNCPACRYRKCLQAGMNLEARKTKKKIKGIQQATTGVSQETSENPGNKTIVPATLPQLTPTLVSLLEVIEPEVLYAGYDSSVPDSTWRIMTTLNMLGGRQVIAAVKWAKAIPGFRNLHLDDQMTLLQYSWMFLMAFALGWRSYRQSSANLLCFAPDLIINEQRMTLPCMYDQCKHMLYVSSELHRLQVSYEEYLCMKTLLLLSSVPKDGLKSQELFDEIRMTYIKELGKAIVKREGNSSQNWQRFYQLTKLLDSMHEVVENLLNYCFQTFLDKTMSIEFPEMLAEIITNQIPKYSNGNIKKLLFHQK

“And” between values parts separate entries of the source, which are not always exact repeats. Equal entries are not always repeated. Values without a mark were called inactive. The source made the active and inactive calls. Unless noted, calls come from the whole dose curve; as a rule, active = well fitted curve in the direction sought with a large enough effect in the repeat runs; inconclusive = weak or mixed curves; inactive = flat fitted curve, though single readings scatter.
% is set by controls: 0 for no effect and ±100 for the full control effect; tags give direction and shape of the fitted curve or compound fluorescence and quenching.

As for `Cc1ccc(N/N=c2\c(=O)cc/c(=N\Nc3ccc(S(=O)(=O)O)cc3)c2=O)c(C)c1`, the Potency result in assay [1], in [2], in assay [3], in assay [4], in [5] and in assay [6] was “inactive” in each case. The Potency entry in assay [7] and in assay [8] was “inactive” in each case.

Regarding `CCCCCCCCCCCCOCCOCCOCCOCCOCCOCCOCCOCCOCCO`, the Potency result in assay [1], in assay [2], in assay [3], in [4], in assay [5] and in assay [6] was “inactive” in each case. The Potency entry in [7] and in assay [8] was “inactive” throughout.

Take `CCCCC(CC)CN1CN(CC(CC)CCCC)CC(C)(N)C1` (centres undefined): the fluorescence, % of fluorescein in assay [1] is -0.025% [at 18.6 µM]. Moreover, the fluorescence, % of fluorescent control is -0.0323% [at 18.6 µM] in [2], -0.232% [at 18.6 µM] in assay [4], -0.127% [at 18.6 µM] in [6] and -0.0067% [at 18.6 µM] in assay [8]. Besides, in assay [3], the activity change was 0.0339% [at 18.6 µM, hits give high values]. For the same compound, in assay [5], the fluorescence, % of Rose Bengal is 0.0615% [at 18.6 µM]. In addition, the fluorescence, % of fluorescein control in assay [7] is -0.051% [at 18.6 µM].

Take `CC(C)OC(=O)C(O)(CC(=O)O)CC(=O)O`: the Potency entry in assay [1], in assay [2], in assay [3], in assay [4], in assay [5] and in assay [6] was “inactive” throughout. Moreover, the Potency result in assay [7] and in assay [8] was “inactive” in each case.

In the case of `CCC(COC(=O)CCS)(COC(=O)CCS)COC(=O)CCS`, the Potency result in assay [1], in [2], in assay [3], in assay [4], in [5] and in assay [6] was “inactive” in each case. For the same compound, in [7], the Potency entry is “inactive”.

Regarding `O=S(=O)(O)c1ccc(Nc2nc(Nc3ccc(/C=C/c4ccc(Nc5nc(Nc6ccc(S(=O)(=O)O)cc6)nc(N(CCO)CCO)n5)cc4S(=O)(=O)O)c(S(=O)(=O)O)c3)nc(N(CCO)CCO)n2)cc1`, the Potency entry in assay [1], in [3], in [4], in assay [5] and in [7] was “inactive” throughout. For the same compound, the Potency in assay [2] was 25.1 µM (active); in [6] it was 35.5 µM [fluorescent] (active).

For the compound `O=C(O)c1cc(O)c2ccccc2c1O`, the Potency result in [1], in assay [2], in assay [3], in assay [4], in [5] and in [6] was “inactive” in each case. Also, in assay [7], the Potency entry was “inactive”.

On to `CCCCCCCCCCCCCCCC[N+](C)(C)CC`, for which the Potency entry in assay [1], in assay [2], in assay [3], in assay [4], in [5] and in assay [6] was “inactive” each time. Also, the Potency entry in [7] and in assay [8] was “inactive” each time.

In the case of `S=c1nccc[nH]1`, the Potency result in assay [1], in [2], in assay [3], in [4], in assay [5] and in [6] was “inactive” in each case. Moreover, the Potency entry in assay [7] and in assay [8] was “inactive” each time.

For `CN1CCN2c3ccccc3Cc3ccccc3C2C1` (centres undefined), the Potency result in [1], in assay [2], in [3], in assay [4], in [5] and in [6] was “inactive” throughout. In addition, the Potency result in assay [7] and in [8] was “inactive” in each case.

Regarding `Oc1c(I)cc(Cl)c2cccnc12`, the Potency entry in assay [1], in [2], in assay [3], in assay [4], in assay [5] and in assay [6] was “inactive” in each case. Besides, the Potency result in [7] and in assay [8] was “inactive” throughout.

In the case of `CC1=CCC(=C(C)C)CC1`, the Potency result in assay [1], in [2], in assay [3], in assay [4], in assay [5] and in assay [6] was “inactive” throughout. Moreover, the Potency entry in assay [7] was “inactive”.

With `O=S(=O)(O)c1ccccc1/C=C/c1ccc(-c2ccc(/C=C/c3ccccc3S(=O)(=O)O)cc2)cc1`, the Potency result in [1], in assay [3], in [4], in assay [5] and in assay [7] was “inactive” throughout. Further, the Potency in assay [2] was 6.31 µM (active); in [6], 6.31 µM [fluorescent] (active); in assay [8] it was 5.62 µM [fluorescent] (active).

As for `COc1cccc2c1C(=O)c1c(O)c3c(c(O)c1C2=O)C[C@@](O)(C(C)=O)C[C@@H]3O[C@H]1C[C@H](N)[C@H](O)[C@H](C)O1`, the Potency entry in [1], in assay [2], in assay [3], in assay [4], in [5] and in assay [6] was “inactive” in each case. In addition, the Potency entry in [7] and in assay [8] was “inactive” in each case. For the same compound, the Potency in assay [9] was 3.01 µM [inconclusive] (active) and 49.3 µM [inconclusive] (active).

In the case of `O=C(O)CCN(C1(C(=O)NO)CCCC1)S(=O)(=O)c1ccc(Oc2ccc(F)cc2)cc1`, the Potency entry in assay [1], in assay [2], in [3], in assay [4], in assay [5] and in [6] was “inactive” throughout. The Potency result in [7] and in assay [8] was “inactive” throughout.

Consider `CCCCCCCC/C=C\CCCCCCCCN`, for which the Potency result in assay [1], in assay [2], in assay [3], in assay [4], in [5] and in [6] was “inactive” each time. Moreover, the Potency result in assay [7] is “inactive”.

On to `Cc1c(C)c2c(c(C)c1OC(=O)c1cccnc1)CC[C@@](C)(CCC[C@H](C)CCC[C@H](C)CCCC(C)C)O2`, for which the Potency entry in [1], in assay [2], in assay [3], in [4], in [5] and in assay [6] was “inactive” each time. For the same compound, the Potency entry in assay [7] and in assay [8] was “inactive” throughout.

For the compound `Cc1cccc2cccnc12`, the Potency result in [1], in [2], in assay [3], in assay [4], in assay [5] and in assay [6] was “inactive” in each case. Moreover, the Potency entry in assay [7] and in [8] was “inactive” throughout.

On to `CCC(C)[O-].CCC(C)[O-].CCOC(=O)/C=C(/C)[O-].[Al+3]`, for which the Potency entry in assay [1], in assay [2], in assay [3], in assay [4], in assay [5] and in assay [6] was “inactive” in each case. For the same compound, the Potency entry in assay [7] and in assay [8] was “inactive” each time.

Take `CC[N+](CC)(CC)CCOC(=O)C(C1CCCC1)C1CCCC1`: the Potency result in assay [1], in [2], in [3], in assay [4], in [5] and in [6] was “inactive” in each case. For the same compound, in [7], the Potency result is “inactive”.

Regarding `CCC(=O)C(=O)CC`, the Potency result in [1], in assay [2], in assay [3], in assay [4], in assay [5] and in [6] was “inactive” throughout. Moreover, the Potency entry in assay [7] was “inactive”.

With `O[C@@H]([C@H](O)[C@H](O)CBr)[C@H](O)CBr`, the Potency entry in assay [1], in [2], in [3], in assay [4], in [5] and in [6] was “inactive” in each case. Besides, the Potency result in assay [7] and in assay [8] was “inactive” throughout.

Regarding `OC/C=C/CO`, the Potency entry in [1], in [2], in [3], in assay [4], in [5] and in assay [6] was “inactive” in each case. Besides, the Potency entry in [7] and in [8] was “inactive” throughout.

Consider `CC1=Nc2ccccc2C1(C)C`, for which the Potency result in assay [1], in assay [2], in assay [3], in assay [4], in [5] and in assay [6] was “inactive” in each case. The Potency result in assay [7], in assay [8] and in assay [9] was “inactive” each time.

Take `OC12N=C(c3ccccc3)SC1Cc1cc(Cl)ccc12` (centres undefined): the Potency result in assay [1], in [2], in assay [3], in assay [4], in assay [5] and in assay [6] was “inactive” throughout. The Potency result in [7] was “inactive”.

These data come from PubChem BioAssay (Tox21).
